Measured values as given in PubChem BioAssay AID493169 (National Center for Advancing Translational Sciences (NCATS), 2011).
Results filed as inconclusive are left out. Calls of active or inactive are those of the source. Calls follow the shape of the dose curve; as a rule, active = well fitted inhibition curve with a large enough effect; inconclusive = small, poorly fitted or top-dose-only effect; inactive = flat fitted curve, though single readings scatter.

test: CHOP2 Reporter Counterscreen Assay for Inhibitors of Ubiquitin-specific Protease USP2a; settings: purified enterokinase, fluorogenic substrate, 485/531 nm; series mostly up to 38.3 µM; activity change, negative = inhibition: at the top concentration;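 also: activated enterokinase alone at 50 pM in a cell-free format rather than USP2a or CHOP2; nearly all actives have a fitted effect of over 55% in size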
From the text: NIH Molecular Libraries Probe Centers Network [MLPCN] NIH Chemical Genomics Center [NCGC] MLPCN Grant: XO1-MH079852-01 PI Name: Nicholson, Ben. Progenra Inc, Malvern, PA NCGC Assay Overview: Homeostasis of cellular proteins is maintained through a combination of synthesis and degradation. The pathway that accounts for the majority of protein degradation is the ubiquitin-proteasomal pathway. Ubiquitin (Ub) is highly conserved in all cells and the generation of a multi-Ub chain typically targets proteins for degradation by the proteasome. However, ubiquitination is highly reversible and dynamic. Deubiquitination, the reverse process, is catalyzed through the action of enzymes referred to as isopeptidases or deubiquitinating enzymes (DUBs). This group of enzymes is collectively responsible for maintaining adequate pools of free ubiquitin and regulating the ubiquitination status of cellular proteins. The class of DUBs referred to as the ubiquitin-specific proteases (USP) family functions endoproteolytically to cleave Ub chains from a wide range of protein substrates. USP2a deubiquitinates fatty acid synthase (FASN) which has recently been identified as an emerging oncology target. To identify inhibitors of USP2a a cell-free assay was employed. This assay is a counterscreen against the reporter enzyme used to measure USP2a activity in the primary qHTS assay. The reporter enzyme is a protease (enterokinase, EK; EC 3.4.21.9), which is activated when a Ub sequence is cleaved by USP2a. The counterscreen assay is performed in the same buffer and conditions as the primary USP2a coupled assay but uses fully activated EK alone. The assay gives a fluorescent read-out at excitation/emission wavelengths of 485/531. The assay was provided by Progenra, Inc. and has been licensed for sale by LifeSensors, Inc.
NCGC Assay Protocol: The assay buffer, prepared fresh at the day of the assay, contains 20mM Tris-HCl pH 8.0, 2mM CaCl2, 2mM beta-Mercaptoethanol, 0.05% CHAPS. 3uL of 100 pM EK (50 pM final) was dispensed into a medium-binding black solid Kalypsys 1,536 well plate using the Kalypsys dispenser. The assay plate was then pinned with 23nL compounds in DMSO with the Kalypsys pintool in columns 5-48 (0.3% final DMSO concentration). The negative control was buffer/DMSO only in column 3. The assay plate is incubated at RT for 30min. Subsequently, 3uL of reporter substrate (25nM final) were dispensed into the plate using the Kalypsys dispenser. Plates were read after 10 min at RT on a ViewLux (Perkin Elmer) plate reader using the following wavelengths: Ex 485nm /Em 531nm. Data were normalized to the AC100 inhibition (buffer alone). Concentration-response curves were fitted to the normalized data and the concentration-response curves were then classified based on curve quality (r2), response magnitude and degree of measured activity. The time zero reading was used to flag fluorescence artifacts.
% is scaled to controls: 0 for no effect and ±100 for the full control effect; potency is read from the fitted curve at half-maximal effect.

Structure (SMILES) | activity change, negative = inhibition | Potency
CCOc1ccc(NC(=O)CSc2nnc(Cn3c(=O)sc4ccccc43)n2C)cc1 | 3.46% (inactive) | –
CCc1cc(C(=O)N=Nc2c(O)[nH]c3ccc([N+](=O)[O-])cc23)c2ccccc2n1 | – | 8.91 µM (active)
CCOc1ccc(NC(=O)N(CCCN2CCOCC2)Cc2cccnc2)cc1 | 5.89% (inactive) | –
COc1ccc(-c2nc(C#N)c(NCC3CCCO3)o2)cc1OC (stereo not given) | -2.04% (inactive) | –
CC(C)(C)c1cc(Br)ccc1OCC(=O)Nc1ncn[nH]1 | 4.35% (inactive) | –
O=C(O)CP(=O)(c1ccccc1)c1ccccc1 | -0.61% (inactive) | –
O=C(CCn1c(=O)c2ccccc2n(Cc2ccccc2)c1=O)NCc1ccc2c(c1)OCO2 | -8.97% (inactive) | –
Cc1cc(NC(=O)CN2C(=O)NC3(CCCCC3C)C2=O)no1 (stereo not given) | -2.71% (inactive) | –
COc1ccc(C(=O)C[N+]2(C)CCOCC2)cc1 | 6.58% (inactive) | –
Cc1nn(CC(=O)Nc2cccc(S(N)(=O)=O)c2)c(C)c1[N+](=O)[O-] | -0.506% (inactive) | –
Cc1cccc(-c2nnc3n2N=C(c2ccc(Br)cc2)CS3)c1 | -1.47% (inactive) | –
COc1ccc(CCn2c(O)cc3nn(-c4nc5ccccc5s4)c(=O)c-3c2C)cc1 | – | 11.2 µM (active)
O=C(O)c1cccc(S(=O)(=O)NNc2ccccc2C(F)(F)F)c1 | -1.31% (inactive) | –
NC(=O)c1ncc(C(F)(F)F)cc1Oc1cccc(F)c1 | -0.938% (inactive) | –
Cc1cc(SCC(=O)NC2CCCCC2)nc2ccccc12 | 1.52% (inactive) | –
O=C(Nc1cccc(-c2nn[nH]n2)c1)c1ccc(Br)s1 | – | 3.98 µM (active)
O=C(c1ccccc1)N1CCN(C(=O)N2CCCCC2)CC1 | 2.79% (inactive) | –
Cc1cccc(Nc2nc(NCc3ccco3)c3ccccc3n2)c1 | -15.7% (inactive) | –
O=C(CCc1nc(-c2ccccc2F)no1)NC1CCCCCC1 | 1.18% (inactive) | –
CCCCC1NC(C(=O)O)CS1 (stereo not given) | 2.37% (inactive) | –

Structure (SMILES) | activity change, negative = inhibition | Potency
CC12CN3CC(C)(CN(C1)C3c1ccc(Cl)cc1Cl)C2O (stereo not given) | 2.93% (inactive) | –
O=C(CCCN1C(=O)/C(=C\c2ccco2)SC1=S)Nc1ccc(O)cc1C(=O)O | – | 12.6 µM (active)
O=C(Nc1ccc(N2CCCC2)cc1)c1cccc(-c2cc3ccccc3oc2=O)c1 | -5.21% (inactive) | –
COC(=O)CC1Oc2ccc(C)cc2NC1=O (stereo not given) | -0.941% (inactive) | –
Cc1cc(-c2csc(NC(=O)c3ccc(=O)[nH]c3)n2)c(C)n1Cc1ccccc1 | -5.1% (inactive) | –
CCOC(=O)c1c(C)c(C(=O)O)n(C)c1C | 2.01% (inactive) | –
C#CCOCCOCCOCCNc1nc(N2CCN(C(=O)CCCCCCCCCCNC(=O)Cn3cc(CCCCCN)nn3)CC2)nc(N2CCN(C(=O)CCCCCCCCCCNC(=O)[C@H]([C@@H](C)CC)n3cc(CCCCCN)nn3)CC2)n1 | – | 5.62 µM (active)
CCCCNc1nc2ccccc2nc1NS(=O)(=O)c1cccs1 | 3.62% (inactive) | –
CCOc1cccc(NC(=O)/C(C#N)=C\c2cn(CC(=O)O)c3ccccc23)c1 | -10.4% (inactive) | –
COCc1cc(C)nc(OCC(=O)N/N=C\c2cc(C)n(-c3cccc(C(F)(F)F)c3)c2C)c1C#N | -0.186% (inactive) | –
O=C(OCC(=O)N1CCCCC1)c1cc2ccccc2cc1O | 0.355% (inactive) | –
CCn1c(SCC(=O)NCCc2ccccc2)nnc1-c1cccs1 | 2.03% (inactive) | –
Cc1sc2nc(CN3CCN(c4ccc(O)cc4)CC3)[nH]c(=O)c2c1C | 0.0748% (inactive) | –
COc1cccc(NC(=O)CSc2nncn2-c2ccccn2)c1 | 1.46% (inactive) | –
Cc1ccc(-c2c(C#N)c(N)nc3c2CCCCC3)o1 | 1.52% (inactive) | –
NC1=NC(=O)/C(=C/c2cccc(-c3ccc(S(N)(=O)=O)cc3)c2)S1 | -14.4% (inactive) | –
CCOC(=O)C(=O)Nc1nc(-c2ccc3c(c2)CCN3C(=O)C2CC2)c(C)s1 | -5.35% (inactive) | –
COC(=O)c1ccccc1NC(=O)CSc1nc(O)cc(=O)n1C1CCCC1 | -3.97% (inactive) | –
COC(=O)c1ccc(NC(=O)CSC2=Nc3ccccc3C3CC=NN23)cc1 (stereo not given) | -1.25% (inactive) | –
CCC(C)NC(=O)C1CN(S(=O)(=O)c2ccccc2)CCN1S(=O)(=O)c1ccccc1 (stereo not given) | -0.106% (inactive) | –
